Data taken from PubChem BioAssay AID1159580 (chemical genetic matrix, 2015).
“And” between values parts separate entries of the source, which are not always exact repeats. Identical values can stand only once. The whole screen tested about 5,500 compounds, of which about 2,000 (36%) were called active. Not shown: some 18% with an inconclusive outcome. No stated cut-off is given here; in the data, active means normalized growth mostly below about 0.91 (no sharp cut-off); inconclusive means no clear call, values can overlap the other calls; inactive means mostly above about 0.92. Some of the results follow.

Assay: chemical genetic growth profiling, strain panel (AID 1159580);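 further: tested at 20 µM; growth read once vehicle control cultures reached saturation at 30 °C; 1 = growth at the plate median or of vehicle wells; lower values mean less growth of the strain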
Settings: S. cerevisiae deletion strains, growth OD

Measured: normalized growth

CC(C)Nc1nc(Cl)nc(NC(C)C)n1
inactive: locus YAL013W, strain DEP1, active compounds read low 1.01 | locus YAL021C, strain ccr4, active compounds read low 1 | locus YAL026C, strain drs2, active compounds read low 0.996 | locus YAL030W, strain snc1, active compounds read low 0.998 | locus YBL061C, strain skt5, active compounds read low 0.996 | locus YBR009C, strain hhf1, active compounds read low 1 | locus YBR021W, strain FUR4, active compounds read low 1.01 | locus YBR023C, strain chs3, active compounds read low 0.992 | locus YBR171W, strain sec66, active compounds read low 0.995 | locus YBR229C, strain ROT2, active compounds read low 0.993 | locus YBR231C, strain swc5, active compounds read low 0.996 | locus YBR279W, strain paf1, active compounds read low 0.994 | locus YCL011C, strain gbp2, active compounds read low 0.992 | locus YCL016C, strain dcc1, active compounds read low 1 | locus YCL029C, strain bik1, active compounds read low 1.01 | locus YCL061C, strain MRC1, active compounds read low 0.987 | locus YCL069W, strain vba3, active compounds read low 1.01 | locus YCR088W, strain abp1, active compounds read low 0.992 | locus YDL005C, strain med2, active compounds read low 0.998 | locus YDL035C, strain GPR1, active compounds read low 1.01 | locus YDL040C, strain nat1, active compounds read low 0.999 | locus YDL074C, strain BRE1, active compounds read low 1.01 | locus YDL101C, strain DUN1, active compounds read low 1.01 | locus YDL134C, strain PPH21, active compounds read low 1.01 | locus YDL185W, strain tfp1, active compounds read low 1.01 | locus YDL192W, strain arf1, active compounds read low 1 | locus YDR001C, strain nth1, active compounds read low 1 | locus YDR069C, strain doa4, active compounds read low 1.01 | locus YDR101C, strain arx1, active compounds read low 0.996 | locus YDR137W, strain rgp1, active compounds read low 0.953 | locus YDR150W, strain NUM1, active compounds read low 1 | locus YDR159W, strain sac3, active compounds read low 1.03 | locus YDR162C, strain NBP2, active compounds read low 1.01 | locus YDR195W, strain ref2 0.969 | locus YDR297W, strain sur2, active compounds read low 1 | locus YDR318W, strain mcm21, active compounds read low 1.02 | locus YDR334W, strain swr1, active compounds read low 0.995 | locus YDR335W, strain msn5, active compounds read low 1 | locus YDR388W, active compounds read low 1.01 | locus YDR392W, strain spt3, active compounds read low 0.996 | locus YDR502C, strain sam2, active compounds read low 1.01 | locus YEL003W, strain gim4, active compounds read low 1 | locus YEL037C, strain rad23, active compounds read low 1.01 | locus YEL061C, strain CIN8 (second series), active compounds read low 1 | locus YEL061C, strain CIN8, active compounds read low 1.01 | locus YER015W, strain faa2, active compounds read low 1 | locus YER016W, strain bim1, active compounds read low 1 | locus YER110C, active compounds read low 1.01 | locus YER111C, strain swi4, active compounds read low 0.994 | locus YER155C, strain BEM2 (second series), active compounds read low 0.992 | locus YER155C, strain BEM2, active compounds read low 1.01 | locus YER167W, strain BCK2, active compounds read low 1.01 | locus YFR010W, strain ubp6, active compounds read low 1.01 | locus YGL078C, strain dbp3, active compounds read low 1.02 | locus YGL086W, strain mad1, active compounds read low 1.01 | locus YGL167C, strain pmr1, active compounds read low 0.998 | locus YGL173C, strain kem1, active compounds read low 0.996 | locus YGL227W, strain vid30, active compounds read low 0.988 | locus YGL240W, strain doc1, active compounds read low 0.99 | locus YGL248W, strain PDE1, active compounds read low 1.01 | locus YGL253W, strain hxk2, active compounds read low 0.999 | locus YGR078C, strain PAC10, active compounds read low 0.997 | locus YGR135W, strain pre9, active compounds read low 0.997 | locus YGR229C, strain SMI1, active compounds read low 1 | locus YGR252W, strain gcn5, active compounds read low 0.983 | locus YHR013C, strain ard1, active compounds read low 1 | locus YHR027C, strain rpn1, active compounds read low 0.994 | locus YHR030C, strain SLT2, active compounds read low 0.979 | locus YHR079C, strain IRE1 (second series), active compounds read low 1.02 | locus YHR079C, strain IRE1, active compounds read low 0.978 | locus YHR094C, strain hxt1, active compounds read low 1.01 | locus YHR129C, strain ARP1, active compounds read low 1.01 | locus YHR142W, strain chs7, active compounds read low 0.995 | locus YHR200W, strain rpn10, active compounds read low 1.01 | locus YIL066C, strain RNR3, active compounds read low 1.02 | locus YIL073C, strain SPO22, active compounds read low 1.07 | locus YIL125W, strain kgd1, active compounds read low 1 | locus YIR030C, strain dcg1, active compounds read low 1.02 | locus YJL092W, strain hpr5, active compounds read low 0.995 | locus YJL095W, strain BCK1 (second series), active compounds read low 1 | locus YJL095W, strain BCK1, active compounds read low 0.987 and 0.984 | locus YJL115W, strain asf1, active compounds read low 0.986 | locus YJL129C, strain trk1, active compounds read low 0.997 | locus YJL134W, strain LCB3, active compounds read low 0.993 | locus YJL154C, strain vps35, active compounds read low 1 | locus YJL164C, strain tpk1, active compounds read low 1.01 | locus YJL166W, strain qcr8, active compounds read low 1 | locus YJL168C, strain set2, active compounds read low 1.01 | locus YJL187C, strain SWE1 (second series), active compounds read low 1.01 | locus YJL187C, strain SWE1, active compounds read low 1.01 | locus YJR043C, strain POL32, active compounds read low 1.01 | locus YJR066W, strain TOR1, active compounds read low 0.928
